The campaign covered roughly 39,000 compounds. About 3,300 (8.5%) were called active. What follows is part of a selection rich in actives, with near analogues and random picks from the rest.

In this experiment the test system is HepG2. The experiment is described as follows: cytotoxicity call (relative viability < 0.9). The conditions noted are these: 10 µM.
On to `CN1CCN(C(=O)C[C@H]2CC[C@@H]3[C@H](COC[C@H](O)CN3S(=O)(=O)c3cccc(Cl)c3)O2)CC1`, for which the cytotoxicity call is “inactive”.

`COc1ccc(NC(=O)Nc2ccc3c(c2)C(=O)N([C@@H](C)CO)C[C@H](C)[C@H](CN(C)S(=O)(=O)c2cccs2)OCCCC[C@@H](C)O3)cc1`: the cytotoxicity call is “inactive”.

With `C=CCC[C@H](Cc1ccc(F)cc1)C(=O)OC[C@H](Cc1c[nH]c2ccccc12)NC(=O)[C@H](CC=C)CC(=O)N(CCO)Cc1ccccc1`, the cytotoxicity call was “inactive”. Take `Cc1noc(C)c1NC(=O)N[C@H]1C=C[C@@H](CC(=O)N2CCN(C)CC2)O[C@@H]1CO`: the cytotoxicity call was “inactive”. As to `Cc1noc(C)c1NC(=O)Nc1ccc2c(c1)C(=O)N([C@H](C)CO)C[C@H](C)[C@@H](CN(C)C(=O)Nc1c(C)noc1C)OCCCC[C@@H](C)O2`, the cytotoxicity call is “inactive”. `Cc1noc(C)c1NC(=O)N(C)C[C@@H]1Oc2c(NS(=O)(=O)c3ccccc3)cccc2C(=O)N([C@@H](C)CO)C[C@@H]1C`: the cytotoxicity call is “inactive”.

In the case of `C[C@@H]1CN([C@H](C)CO)C(=O)c2cccc(NC(=O)Nc3cccc4ccccc34)c2O[C@H]1CN(C)C(=O)Nc1ccc(F)cc1`, the cytotoxicity call is “inactive”.

Consider `CC(C)NC(=O)N(C)C[C@H]1OCCCC[C@@H](C)Oc2ccc(NC(=O)Nc3ccc(C(F)(F)F)cc3)cc2C(=O)N([C@H](C)CO)C[C@@H]1C`, for which the cytotoxicity call is “inactive”. Take `O=C1C[C@@H](c2ccc(O[C@@H]3O[C@H](CO)[C@@H](O)[C@H](O)[C@H]3O)cc2)Oc2cc(O)ccc21`: the cytotoxicity call was “inactive”. On to `C[C@@H]1CN([C@H](C)CO)C(=O)c2cc(NS(=O)(=O)c3cccs3)ccc2O[C@@H](C)CCCCO[C@@H]1CN(C)CC1CCCCC1`, for which the cytotoxicity call is “inactive”.

Regarding `Cc1ccc2nc(Nc3ccccc3)nc(-c3ccccc3)c2c1`, the cytotoxicity call is “inactive”. As for `C[C@@H]1CN([C@@H](C)CO)C(=O)Cc2cc(NS(=O)(=O)c3cn(C)cn3)ccc2O[C@H]1CN(C)S(=O)(=O)c1ccc(Cl)cc1`, the entry is “inactive”; as for `C[C@H]1CN([C@@H](C)CO)C(=O)c2cc(C#CC3CCCC3)cnc2O[C@@H]1CN(C)S(=O)(=O)c1cccc(F)c1`, “active”; as for `C[C@@H]1CN([C@@H](C)CO)S(=O)(=O)c2ccc(C#CCN(C)C)cc2O[C@H]1CN(C)S(=O)(=O)c1cccc(F)c1`, “inactive”.

As to `C[C@@H]1CCCCO[C@@H](CN(C)CC2CCCCC2)[C@@H](C)CN([C@H](C)CO)C(=O)c2cc(NC(=O)Nc3ccc4c(c3)OCO4)ccc2O1`, the cytotoxicity call is “active”. Take `C[C@@H]1CN([C@H](C)CO)S(=O)(=O)c2ccc(C#Cc3ccncc3)cc2O[C@@H]1CN(C)C(=O)Nc1ccc2c(c1)OCO2`: the cytotoxicity call is “active”.

As for `COc1ccc(NC(=O)N(C)C[C@@H]2OCCCC[C@@H](C)Oc3ccc(NC(=O)C4CCCCC4)cc3C(=O)N([C@H](C)CO)C[C@H]2C)cc1`, the cytotoxicity call was “inactive”. To `Cc1ccc(S(=O)(=O)Nc2ccc3c(c2)C(=O)N([C@H](C)CO)C[C@H](C)[C@@H](CN(C)C(=O)Nc2ccc4c(c2)OCO4)OCCCC[C@@H](C)O3)cc1` belongs “inactive”; to `COc1ccc(S(=O)(=O)Nc2ccc3c(c2)C(=O)N([C@@H](C)CO)C[C@H](C)[C@@H](CN(C)S(=O)(=O)c2ccc(Cl)cc2)OCCCC[C@H](C)O3)cc1`, “active”; to `C[C@@H]1CN([C@H](C)CO)C(=O)c2cccc(NS(=O)(=O)c3ccc(Cl)cc3)c2O[C@@H]1CN(C)Cc1ccc(C(=O)Nc2ccccc2N)cc1`, “inactive”. As for `C[C@H](CO)N1C[C@H](C)[C@H](CN(C)Cc2ccc(Oc3ccccc3)cc2)Oc2ccc(NC(=O)c3ccncc3)cc2C1=O`, the entry is “active”; as for `CC(O)(P(=O)([O-])O)P(=O)([O-])O.[Na+].[Na+]`, “inactive”; as for `COC(=O)Nc1nc2cc(C(=O)c3cccs3)ccc2[nH]1`, “inactive”. In the case of `O=C(C[C@@H]1C[C@@H]2c3cc(NS(=O)(=O)c4ccc(F)cc4)ccc3O[C@@H]2[C@H](CO)O1)NCc1ccc(Oc2ccccc2)cc1`, the cytotoxicity call is “inactive”. As for `Clc1ccc(Cn2ccnc2)cc1`, the cytotoxicity call was “inactive”.

`C[C@@H]1CN([C@@H](C)CO)C(=O)Cc2cc(NC(=O)Cc3ccccc3)ccc2O[C@@H]1CN(C)S(=O)(=O)c1ccccc1`: the cytotoxicity call was “inactive”. Turning to `C[C@H](CO)N1C[C@H](C)[C@H](CN(C)S(=O)(=O)c2ccc(Cl)cc2)OCCCC[C@H](C)Oc2ccc(NC(=O)C3CCCCC3)cc2C1=O`, the cytotoxicity call is “inactive”.

Consider `Cc1ccc(S(=O)(=O)N(C)C[C@@H]2OCCCC[C@H](C)Oc3ccc(NS(=O)(=O)c4ccc(Cl)cc4)cc3C(=O)N([C@H](C)CO)C[C@H]2C)cc1`, for which the cytotoxicity call is “active”. On to `C[C@H](CO)N1C[C@H](C)[C@@H](CN(C)S(C)(=O)=O)Oc2ccc(NS(=O)(=O)c3ccc(Cl)cc3)cc2CC1=O`, for which the cytotoxicity call is “inactive”. Turning to `C[C@@H]1CN([C@@H](C)CO)C(=O)c2cc(NC(=O)Nc3ccc(C(F)(F)F)cc3)ccc2O[C@@H]1CN(C)Cc1ccc(Cl)c(Cl)c1`, the cytotoxicity call is “active”. To `COc1ccc(S(=O)(=O)N(C)C[C@@H]2Oc3ccc(NS(=O)(=O)c4cccs4)cc3C(=O)N([C@@H](C)CO)C[C@@H]2C)cc1` belongs “active”; to `Cc1noc(C)c1S(=O)(=O)Nc1ccc2c(c1)C(=O)N([C@H](C)CO)C[C@@H](C)[C@@H](CN(C)C(=O)Nc1ccc(C(F)(F)F)cc1)OCCCC[C@@H](C)O2`, “active”. With `Cn1c(=O)c(C(=O)NCCO)c(O)c2ccccc21`, the cytotoxicity call is “inactive”. For the compound `C[C@@H]1O[C@@H](O[C@@H]2C=C(CO)[C@H]3[C@H](O[C@@H]4O[C@H](CO)[C@@H](O)[C@H](O)[C@H]4O)OC=C[C@H]32)[C@H](O)[C@H](O)[C@H]1OC(=O)/C=C/c1ccccc1`, the cytotoxicity call was “inactive”. To `C[C@@H]1CN([C@@H](C)CO)C(=O)Cc2cc(NC(=O)CCCCCC(=O)Nc3ccccc3N)ccc2O[C@@H]1CN(C)C(=O)Nc1ccc(C(F)(F)F)cc1` belongs “inactive”; to `CN(C)C1C(O)=C(C(N)=O)C(=O)C2(O)C(O)=C3C(=O)c4c(O)cccc4C(C)(O)C3C(O)C12.Cl` (stereo not drawn), “inactive”; to `COc1ccc2c3c([nH]c2c1)[C@@H](CO)N(C[C@]13CCN(CC1)Cc1ccc(cc1)F)C(=O)Nc1ccc(cc1)F`, “active”. `COc1ccc(COC[C@]23N=C4SCc5ccccc5C(=O)N4[C@H](c4ccccc4O2)[C@H]3CO[Si](C)(C)C(C)(C)C)cc1`: the cytotoxicity call was “inactive”. As to `C[C@@H]1CN([C@H](C)CO)C(=O)c2cc(NC(=O)Nc3ccccc3)ccc2O[C@@H]1CN(C)Cc1ccc(C(F)(F)F)cc1`, the cytotoxicity call is “inactive”.

For `COc1ccc(S(=O)(=O)Nc2ccc3c(c2)C(=O)N([C@H](C)CO)C[C@@H](C)[C@H](CN(C)Cc2ccc(C(F)(F)F)cc2)OCCCC[C@@H](C)O3)cc1`, the cytotoxicity call was “active”. As for `COC(=O)c1cn(C)cn1`, the cytotoxicity call is “inactive”.

For the compound `CC(=O)Oc1ccc(O)cc1`, the cytotoxicity call was “active”. As for `C[C@H](CO)N1C[C@H](C)[C@H](CN(C)C(=O)Nc2ccccc2)Oc2ncc(-c3cccc(C(F)(F)F)c3)cc2C1=O`, the entry is “inactive”.

For the compound `C(=N\c1cc(-c2ccccc2)nn1-c1ccccc1)/c1ccccc1`, the cytotoxicity call was “inactive”. Regarding `C[C@H](CO)N1C[C@H](C)[C@H](CN(C)S(=O)(=O)c2ccc(Cl)cc2)Oc2c(NC(=O)c3ccc(-c4nccs4)cc3)cccc2C1=O`, the cytotoxicity call was “active”. As for `CC(C)NC(=O)N(C)C[C@H]1OCCCC[C@@H](C)Oc2ccc(NS(C)(=O)=O)cc2C(=O)N([C@@H](C)CO)C[C@H]1C`, the entry is “inactive”; as for `O=C(N[C@@H](c1ccccc1)c1ccc2ccccc2n1)C1CCN(Cc2ccc(Cl)c(Cl)c2)CC1`, “inactive”; as for `C[C@@H]1CN([C@@H](C)CO)C(=O)c2cc(NS(=O)(=O)c3ccccc3)ccc2O[C@H]1CN(C)Cc1ccc(Cl)c(Cl)c1`, “inactive”. Take `C[C@H](CO)N1C[C@H](C)[C@@H](CN(C)Cc2ccc(C(=O)O)cc2)Oc2ccc(NC(=O)Cn3cnnn3)cc2CC1=O`: the cytotoxicity call is “inactive”. Regarding `C[C@H](CO)N1C[C@H](C)[C@@H](CN(C)C(=O)Nc2ccc(C(F)(F)F)cc2)OCCCC[C@H](C)Oc2ccc(NC(=O)Nc3ccc(F)cc3)cc2C1=O`, the cytotoxicity call is “inactive”.

Regarding `CCOC(=O)n1ncc(C#N)c1N`, the cytotoxicity call is “inactive”. For the compound `C[C@H](CO)N1C[C@H](C)[C@H](CN(C)C(=O)C2CCCCC2)OCCCC[C@H](C)Oc2ccc(NC(=O)Nc3ccc(F)cc3)cc2C1=O`, the cytotoxicity call is “inactive”.

Turning to `COc1ccc(S(=O)(=O)N(C)C[C@@H]2Oc3c(NC(=O)c4cc(C)nn4C)cccc3C(=O)N([C@H](C)CO)C[C@H]2C)cc1`, the cytotoxicity call is “inactive”.

For the compound `C[C@@H]1CN([C@H](C)CO)C(=O)c2cc(NC(=O)NC3CCCCC3)ccc2O[C@H]1CN(C)Cc1ccc(Oc2ccccc2)cc1`, the cytotoxicity call was “inactive”.

Take `C[C@@H]1CN([C@@H](C)CO)C(=O)c2cccc(NC(=O)Nc3ccc(C(F)(F)F)cc3)c2O[C@H]1CN(C)Cc1ccc(Cl)c(Cl)c1`: the cytotoxicity call is “active”.

With `C[C@@H]1CN([C@@H](C)CO)S(=O)(=O)c2ccc(C#CC3CC3)cc2O[C@H]1CN(C)Cc1ccccc1F`, the cytotoxicity call was “inactive”.

On to `O=C(O)CNC(=O)C1CCC1`, for which the cytotoxicity call was “inactive”. For `Cc1ccc(S(=O)(=O)Nc2ccc3c(c2)C(=O)N([C@H](C)CO)C[C@H](C)[C@H](CN(C)S(=O)(=O)c2ccc(Cl)cc2)OCCCC[C@@H](C)O3)cc1`, the cytotoxicity call was “inactive”. Take `Cc1noc(C)c1S(=O)(=O)N(C)C[C@@H]1OCCCC[C@@H](C)Oc2ccc(NS(C)(=O)=O)cc2C(=O)N([C@H](C)CO)C[C@H]1C`: the cytotoxicity call was “inactive”. To `COc1ccc(CN(C)C[C@H]2OCCCC[C@@H](C)Oc3ccc(NC(=O)Nc4ccc(F)cc4)cc3C(=O)N([C@H](C)CO)C[C@H]2C)cc1` belongs “active”. As to `COc1ccc(C#Cc2ccc([C@H]3[C@@H](CO)N4CCCCN(S(=O)(=O)c5cn(C)cn5)C[C@H]34)cc2)cc1`, the cytotoxicity call was “inactive”. `C[C@H](CO)N1C[C@H](C)[C@@H](CN(C)S(=O)(=O)c2ccc(F)cc2)Oc2ccc(NC(=O)Nc3ccc(C(F)(F)F)cc3)cc2C1=O`: the cytotoxicity call is “inactive”. As for `CN1CCN(C(=O)C[C@@H]2C[C@H]3c4cc(NC(=O)c5ccc6c(c5)OCO6)ccc4O[C@H]3[C@H](CO)O2)CC1`, the entry is “inactive”.

The record behind these values is the antibiotic and cytotoxicity screens of Wong et al. (2023).
